{"source": "paper PMC4336329", "about": "(PLoS ONE, 2015)", "note": "Among all 310,000 compounds or so, about 14,000 (4.5%) showed an effect of 50% or more. Effects have a minus sign here. The list comes from a sample in which strong results are over-represented; it also holds similar structures and randomly drawn compounds.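 Also: peak tail current of the secondary pulse compared with the same well before compound.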"}
{"target": "human ether-à-go-go-related gene (hERG) potassium channel (human, UniProt Q12809)", "sequence (Q12809 whole entry, looked up)": "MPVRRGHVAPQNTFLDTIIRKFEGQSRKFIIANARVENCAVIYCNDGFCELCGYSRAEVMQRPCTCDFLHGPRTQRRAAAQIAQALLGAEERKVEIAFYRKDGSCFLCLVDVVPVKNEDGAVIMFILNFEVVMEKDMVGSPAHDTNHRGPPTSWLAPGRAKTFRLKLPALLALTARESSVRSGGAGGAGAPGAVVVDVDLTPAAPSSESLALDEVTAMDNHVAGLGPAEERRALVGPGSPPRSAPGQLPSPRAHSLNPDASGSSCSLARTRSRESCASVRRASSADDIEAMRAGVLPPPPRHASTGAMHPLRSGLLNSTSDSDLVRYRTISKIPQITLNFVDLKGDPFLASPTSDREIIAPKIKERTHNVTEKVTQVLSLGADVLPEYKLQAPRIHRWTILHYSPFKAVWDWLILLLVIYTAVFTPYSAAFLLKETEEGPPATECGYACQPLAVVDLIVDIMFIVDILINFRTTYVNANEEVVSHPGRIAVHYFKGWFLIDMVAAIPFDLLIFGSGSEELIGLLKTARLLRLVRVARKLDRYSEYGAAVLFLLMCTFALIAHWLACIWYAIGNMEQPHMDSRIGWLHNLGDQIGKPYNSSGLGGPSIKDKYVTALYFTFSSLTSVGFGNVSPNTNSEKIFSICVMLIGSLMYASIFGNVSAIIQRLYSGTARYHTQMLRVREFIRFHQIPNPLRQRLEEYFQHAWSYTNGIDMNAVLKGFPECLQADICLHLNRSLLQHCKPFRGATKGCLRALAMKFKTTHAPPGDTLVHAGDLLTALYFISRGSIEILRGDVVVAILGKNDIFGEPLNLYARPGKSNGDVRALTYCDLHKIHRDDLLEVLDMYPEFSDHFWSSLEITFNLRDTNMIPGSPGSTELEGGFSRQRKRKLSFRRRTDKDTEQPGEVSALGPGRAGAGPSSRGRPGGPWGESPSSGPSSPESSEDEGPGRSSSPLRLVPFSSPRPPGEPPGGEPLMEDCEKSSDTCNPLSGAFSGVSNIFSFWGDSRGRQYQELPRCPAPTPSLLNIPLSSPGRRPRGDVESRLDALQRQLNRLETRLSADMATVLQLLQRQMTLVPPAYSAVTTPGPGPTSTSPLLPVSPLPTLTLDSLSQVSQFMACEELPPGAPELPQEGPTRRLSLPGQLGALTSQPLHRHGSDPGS", "assay": "primary screen, population patch clamp on CHO cells stably expressing hERG; higher = less effect of the substance", "units": {"hERG current change (%, negative = inhibition) at 10uM": "%"}}
{"smiles": "CCOC(=O)c1cc(-c2cccs2)nc2c1c(C)nn2-c1ccccn1", "hERG current change (%, negative = inhibition) at 10uM": 17.2}
{"smiles": "Cc1ccc(-c2noc(-c3ccccc3C(=O)N3CCN(C)CC3)n2)cc1", "hERG current change (%, negative = inhibition) at 10uM": -51.2}
{"smiles": "CCOC(=O)C1=NN(C(=O)Cc2ccccc2)C(O)(C(C)(C)C)C1", "note": "(stereo not shown)", "hERG current change (%, negative = inhibition) at 10uM": 9.74}
{"smiles": "O=C(NCCCCNC(=O)c1ccc(F)cc1)c1ccc(F)cc1", "hERG current change (%, negative = inhibition) at 10uM": 13.3}
{"smiles": "C(=N\\Nc1nc(N2CCOCC2)nc(N2CCOCC2)n1)/c1cccnc1", "hERG current change (%, negative = inhibition) at 10uM": -12.1}
{"smiles": "Cc1cc(C)c2c(N)c3cccc(C)c3nc2n1", "hERG current change (%, negative = inhibition) at 10uM": -64.7}
{"smiles": "CC(=O)N1c2ccc(S(=O)(=O)NCC3CCC(C(=O)NCc4ccc(C)o4)CC3)cc2CC1C", "note": "(stereo not shown)", "hERG current change (%, negative = inhibition) at 10uM": -3.13}
{"smiles": "CC(=O)c1ccccc1C(=O)N(C)C1CCCN(Cc2ccccc2F)C1", "note": "(stereo not shown)", "hERG current change (%, negative = inhibition) at 10uM": 15.2}
{"smiles": "COc1ccc(NC(=O)CSc2ccc3nnc(-c4cccnc4)n3n2)cc1OC", "hERG current change (%, negative = inhibition) at 10uM": 1.17}
{"smiles": "Cc1ccc(C(=O)Nc2cc(C)c(OCC(=O)N3CCOCC3)c(C)c2)cc1", "hERG current change (%, negative = inhibition) at 10uM": -11.3}
{"smiles": "Cc1nnc(SCC(=O)Nc2ccc3c(c2)OCO3)n(N)c1=O", "hERG current change (%, negative = inhibition) at 10uM": 11.3}
{"smiles": "NC(=O)c1ccccc1OCC(=O)Nc1ccc2c(c1)CCC2", "hERG current change (%, negative = inhibition) at 10uM": 5.27}
{"smiles": "Cc1cc(C(=O)Nc2c(C)nn(Cc3ccccc3)c2C)on1", "hERG current change (%, negative = inhibition) at 10uM": 1.26}
{"smiles": "CC(C)C(=O)N1CCN(c2ccccc2NC(=O)c2ccc(C#N)cc2F)CC1", "hERG current change (%, negative = inhibition) at 10uM": -72.2}
{"smiles": "CCOC(=O)c1c(NC(=O)CN2CCCc3ccccc32)sc(C(C)=O)c1C", "hERG current change (%, negative = inhibition) at 10uM": 5.24}
{"smiles": "O=[N+]([O-])c1ccc(N2CCCCCC2)c([N+](=O)[O-])c1", "hERG current change (%, negative = inhibition) at 10uM": 3.24}
{"smiles": "COc1ccc(Cl)cc1NC(=O)CNc1ccccc1CN(C)C1CCCCC1", "hERG current change (%, negative = inhibition) at 10uM": -37.9}
{"smiles": "O=C(NCc1ccccc1)c1ccc(F)c(S(=O)(=O)N2CCOCC2)c1", "hERG current change (%, negative = inhibition) at 10uM": -17.4}
{"smiles": "COc1ccc(OC)c2[nH]c(=O)c(CCNC(=O)c3ccc4c(c3)OCO4)cc12", "hERG current change (%, negative = inhibition) at 10uM": -10.2}
{"smiles": "O=C1C2C3C=CC(C2C(=O)N1c1ccc(O)cc1)C1C2C(=O)N(c4ccc(O)cc4)C(=O)C2C31", "note": "(stereo not shown)", "hERG current change (%, negative = inhibition) at 10uM": -10.7}
{"smiles": "Cc1oc(-c2cccc(C(F)(F)F)c2)nc1CN1CCC[C@H]1CO", "hERG current change (%, negative = inhibition) at 10uM": -35}
{"smiles": "COc1ccc(OC)c(-c2cc(C(=O)NCCN3CCOCC3)no2)c1", "hERG current change (%, negative = inhibition) at 10uM": -5}
{"smiles": "CCOC(=O)CSc1nc2ccccc2c(=O)n1C", "hERG current change (%, negative = inhibition) at 10uM": 10.1}
{"smiles": "Cc1c(OCC(N)=O)ccc2c(-c3ccccc3)cc(=O)oc12", "hERG current change (%, negative = inhibition) at 10uM": 5.53}
{"smiles": "COc1ccc(C(CNC(=O)c2cc3ccccc3o2)N2CCCC2)cc1", "note": "(stereo not shown)", "hERG current change (%, negative = inhibition) at 10uM": -38.6}
{"smiles": "Cc1cccc(NC(=O)C2CCCN2/C=C/C(=O)C(F)(F)F)c1C", "note": "(stereo not shown)", "hERG current change (%, negative = inhibition) at 10uM": 4.61}
{"smiles": "CC(=O)N1N=C(c2ccccc2)CC1c1cccc([N+](=O)[O-])c1", "note": "(stereo not shown)", "hERG current change (%, negative = inhibition) at 10uM": -27.3}
{"smiles": "CCC(CC)C(=O)Nc1cc(C(=O)OC)ccc1C(=O)OC", "hERG current change (%, negative = inhibition) at 10uM": -15.4}
{"smiles": "Clc1ccc(Nc2c3c(nc4ncnn24)CCC3)cc1", "hERG current change (%, negative = inhibition) at 10uM": 8.29}
{"smiles": "O=C(c1ccccc1S(=O)(=O)NCC(O)COc1ccc([N+](=O)[O-])cc1)N1CCCCC1", "note": "(stereo not shown)", "hERG current change (%, negative = inhibition) at 10uM": -56.8}
{"smiles": "Cc1cc(N)c2ccccc2n1", "hERG current change (%, negative = inhibition) at 10uM": 7.4}
{"smiles": "COc1ccc(/C=C/C(=O)Oc2ccc(C)cc2)cc1", "hERG current change (%, negative = inhibition) at 10uM": -14.4}
{"smiles": "COc1ccc(Cn2c(=N)c(C(=O)NC3CCCCC3)cc3c(=O)n4ccccc4nc32)cc1", "hERG current change (%, negative = inhibition) at 10uM": -68.9}
{"smiles": "CC(C)Cn1cnc2c(c(-c3ccccc3)c(-c3ccccc3)n2Cc2ccco2)c1=N", "hERG current change (%, negative = inhibition) at 10uM": -73.3}
{"smiles": "O=C(NCCCN1CCOCC1)c1cccc(S(=O)(=O)N2CCc3ccccc3C2)c1", "hERG current change (%, negative = inhibition) at 10uM": -17}
{"smiles": "Cc1ccccc1C(CC(=O)c1cccs1)C(C#N)C#N", "note": "(stereo not shown)", "hERG current change (%, negative = inhibition) at 10uM": 20.2}
{"smiles": "CCOc1ccc(C(=O)N2CCc3cc(OC)c(OC)cc3C2)cc1OCC", "hERG current change (%, negative = inhibition) at 10uM": 2.45}
{"smiles": "Nc1c2c(nc3cccc(Cl)c13)N(c1ccccc1)CC2", "hERG current change (%, negative = inhibition) at 10uM": 31.7}
{"smiles": "Cc1ccc(N(CC(O)CN2CCOCC2)S(=O)(=O)c2ccc([N+](=O)[O-])cc2)cc1", "note": "(stereo not shown)", "hERG current change (%, negative = inhibition) at 10uM": -65.2}
{"smiles": "CCNC(=S)NNC(=O)CCc1nc2cc(Cl)ccc2n(Cc2ccccc2)c1=O", "hERG current change (%, negative = inhibition) at 10uM": -54.7}
{"smiles": "COc1ccc(CC(=O)O/N=C(\\N)Cc2ccc([N+](=O)[O-])cc2)cc1", "hERG current change (%, negative = inhibition) at 10uM": -46.5}
{"smiles": "O=c1c2cc(NC(=S)NCCN3CCCCCC3)ccc2nc2n1CCCCC2", "hERG current change (%, negative = inhibition) at 10uM": -1.38}
{"smiles": "Cl.O=C(CCN1Cc2ccccc2C1)c1ccc2c(c1)OCCO2", "hERG current change (%, negative = inhibition) at 10uM": -8.74}
{"smiles": "COc1ccc(C(=O)C2CCCN(Cc3ccon3)C2)c(OC)c1", "note": "(stereo not shown)", "hERG current change (%, negative = inhibition) at 10uM": -53.9}
{"smiles": "CC(=O)Nc1ccc(NC(=O)c2ccc([N+](=O)[O-])cc2Cl)cc1", "hERG current change (%, negative = inhibition) at 10uM": 6.15}
{"smiles": "COc1cc(NC(=O)COc2cccc3c2OC(C)(C)C3)cc(OC)c1OC", "hERG current change (%, negative = inhibition) at 10uM": -6.09}
{"smiles": "COc1ccc(C(=O)OCC(=O)Nc2c(C)n(C)n(-c3ccccc3)c2=O)cc1OC", "hERG current change (%, negative = inhibition) at 10uM": 16.5}
{"smiles": "COc1ccccc1-n1cnnc1SC1CCOC1=O", "note": "(stereo not shown)", "hERG current change (%, negative = inhibition) at 10uM": 4.66}
{"smiles": "CCOc1ccc(OCCCC(=O)NCCc2ccc(OC)cc2)cc1", "hERG current change (%, negative = inhibition) at 10uM": 25.8}
{"smiles": "CC(=O)Nc1ccc(CN2CCCC(C(=O)c3cccc(C(F)(F)F)c3)C2)cc1", "note": "(stereo not shown)", "hERG current change (%, negative = inhibition) at 10uM": -20.7}
{"smiles": "O=C(N/N=C/c1ccc(O)cc1)c1cc(-c2ccccc2)nc2ccccc12", "hERG current change (%, negative = inhibition) at 10uM": 11.2}
{"smiles": "Cn1c(CN2CCCC2)nc2cc(NC(=O)C3CCCCC3)ccc21", "hERG current change (%, negative = inhibition) at 10uM": -4.77}
{"smiles": "COc1ccc(C(=O)Nc2cccc(C(=O)NCc3ccccc3)c2)cc1", "hERG current change (%, negative = inhibition) at 10uM": 4.28}
{"smiles": "CCOC(=O)Nc1cccc(C(=O)O)c1", "hERG current change (%, negative = inhibition) at 10uM": 8.63}
{"smiles": "COc1ccc(NC(=O)CSc2nc3ccccc3nc2N2CCCC2)c(OC)c1", "hERG current change (%, negative = inhibition) at 10uM": 24.1}
{"smiles": "O=C(c1ccc(CS(=O)Cc2ccc(Cl)cc2)o1)N1CCN(c2cccc(Cl)c2)CC1", "note": "(stereo not shown)", "hERG current change (%, negative = inhibition) at 10uM": -52.7}
{"smiles": "CSC(=Nc1ccc(Cl)cc1)N[n+]1ccccc1.[I-]", "hERG current change (%, negative = inhibition) at 10uM": -58.8}
{"smiles": "N#CCCN1CCCc2cc(N=Nc3ccc(C(F)(F)F)cc3)ccc21", "hERG current change (%, negative = inhibition) at 10uM": 13.4}
